Screens: PubChem BioAssay, National Center for Advancing Translational Sciences (NCATS)
Only some compounds are listed: those with a hit (about 20% of all), similar ones and a draw of the others.
Shiga toxin inh – A qHTS for Small Molecule Inhibitors of Shiga Toxin; inhibition, % at 38.7 µM; Vero cells, Shiga toxin protein synthesis inhibition reporter; 290,000 tested, 9.2% active; AID 2315, 2010; in the data active = inhibition mostly above about 28%, no sharp cut-off; inactive = mostly below about 43%; note: 0% is about no effect
Pf growth 48h – Primary qHTS for delayed death inhibitors of the malarial parasite plastid, 48 hour incubation | P. falciparum luciferase growth in erythrocytes, 48 h | Potency, µM (series often up to 28.7 µM), for inactives: top-dose activity change, negative = inhibition, hits mostly inhibitors | 310,000 tested, 5.9% active | AID 504832, 2011; note: potency is the fitted concentration of half-maximal effect; % is set by controls: 0 for no effect and ±100 for the full control effect
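Growth was read as firefly luciferase luminescence after a 48 h, 37 C, 5% CO2 exposure of compounds to reporter-bearing P. falciparum cultures (0.1% parasitemia, 2% hematocrit final) in Albumax-supplemented RPMI 1640.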
Cycloheximide cs – Cycloheximide Counterscreen for Small Molecule Inhibitors of Shiga Toxin; cell reporter, cycloheximide protein synthesis inhibition counterscreen; max response, %; 300,000 tested, 12% active; in the data active = max response mostly above about 13%, no sharp cut-off; inactive = mostly below about 14%; note: read at 38.3 µM for the half of the compounds with a filed dose; 0% is about no effect
Pf growth 96h – Primary qHTS for delayed death inhibitors of the malarial parasite plastid, 96 hour incubation; Potency, µM (highest dose often 28.7 µM), for the others: at the top dose activity change, negative = inhibition, most hits filed as inhibitors; P. falciparum luciferase reporter growth, 96 h; 320,000 tested, 6.9% active; note: potency is the fitted concentration of half-maximal effect; % is set by controls: 0 for no effect and ±100 for the full control effect
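Two-generation exposure (96 h) targets delayed-death phenotype. Reporter parasites carrying integrated firefly luciferase, in red cells at 2% hematocrit and 0.05% parasitemia final, kept at 37 C, 5% CO2; luminescence loss indicates inhibition.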
HCMV antiviral – qHTS Assay for inhibitors of the human cytomegalovirus (HCMV); HFF cells, HCMV-luciferase reporter, 72 h; stronger effect = lower value; activity change, negative = inhibition, % at 57.5 µM; 410,000 tested, 4.5% active; AID 1259415, 2018; in the data active = activity change below about -60%; inconclusive = no clear call, values can overlap the other calls; inactive = above about -39%; note: % is set by controls: 0 for no effect and ±100 for the full control effect
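Two compound doses tested in HFFs infected with HCMV-luciferase, MOI 1 PFU/cell, 72 h at 37C. Lysate luminescence read with OneGlo; data normalized against buffer-only and 10uM Salinomycin inhibitor controls.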
* hit, by the source's call. Unless noted, calls come from the whole dose curve; as a rule, active = well fitted inhibition curve with a large enough effect; inconclusive = small, poorly fitted or top-dose-only effect, or another doubt; inactive = no such curve, though single readings can be large or run the other way.

Screening CC1SC(c2ccccc2)N(CC(O)c2ccc([N+](=O)[O-])cc2)C1=O (configuration not stated) returned Shiga toxin inh 22, Pf growth 48h 12µM*, Cycloheximide cs -6, Pf growth 96h 75% and HCMV antiviral 24.
Screening CCNC(=O)N1CCC(n2nccc2NC(=O)CCCc2ccccc2)CC1 returned Shiga toxin inh -16, Pf growth 48h 1%, Cycloheximide cs 2, Pf growth 96h 13µM* and HCMV antiviral -1.
CC(=O)C1=C(C)N2CCN=C2S1 was read as Shiga toxin inh -11, Pf growth 48h 23%, Cycloheximide cs 0, Pf growth 96h -8% and HCMV antiviral 82.
CC(=O)NC(c1ccccc1)c1nc(-c2cccc(C#N)c2)cs1 (configuration not stated) was read as HCMV antiviral 16.
Cc1ccc(C)c(N2N=C(C(=O)Nc3ccccc3N3CCOCC3)CCC2=O)c1 was read as Pf growth 48h 12µM*, Pf growth 96h inconclusive and HCMV antiviral inconclusive.
Cc1nn(CCOc2ccccc2)c(=O)n1-c1c(F)cccc1F was read as Shiga toxin inh 33*, Pf growth 48h 107%, Cycloheximide cs 52*, Pf growth 96h 127% and HCMV antiviral 35.
COc1ccc(CCNC(=O)c2ccc3c(c2)N(Cc2ccc(Cl)cc2)CCS3)c(OC)c1 was read as HCMV antiviral -5.
For c1ccc(-n2c(-c3cccs3)nc3nc4ccccc4nc32)cc1 the results were Shiga toxin inh -6, Pf growth 48h -7%, Cycloheximide cs -4, Pf growth 96h inconclusive and HCMV antiviral 66.
Screening CC(C)C(=O)N1CCc2cc(-c3csc(N)n3)ccc21 returned Shiga toxin inh 37, Pf growth 48h 10µM*, Cycloheximide cs 22*, Pf growth 96h -12% and HCMV antiviral -37.
`CC1(C)Cc2c(sc3c2C(=O)NC(c2cccnc2)N3)CO1` (configuration not stated) gave Shiga toxin inh 6, Pf growth 48h 19%, Cycloheximide cs -1, Pf growth 96h 23% and HCMV antiviral 38.
Screening O=C(Nc1ccccc1SCC1CSc2nc3ccccc3c(=O)n21)c1ccccc1Cl (configuration not stated) returned Shiga toxin inh 13, Pf growth 48h inconclusive, Cycloheximide cs -1, Pf growth 96h inconclusive and HCMV antiviral inconclusive.
Cc1ccc(SCCC(=O)N2CCCC2)cc1 was read as Shiga toxin inh 86*, Pf growth 48h 95%, Cycloheximide cs 43* and HCMV antiviral -3.
`CCOc1ccc(C(=S)NC2CCCCC2)cc1` gave Shiga toxin inh 139*, Pf growth 48h 93%, Cycloheximide cs 52*, Pf growth 96h 127% and HCMV antiviral 34.
`COc1cc(Br)c(C(=O)c2nccc3cc(OC)c(OC)cc23)cc1OC` gave Shiga toxin inh -12, Pf growth 48h 6.6µM*, Cycloheximide cs -4, Pf growth 96h 8% and HCMV antiviral 50.
`O=C(NCc1ccc2c(c1)OCO2)c1[nH]c(C(F)(F)F)nc1-c1ccccc1` gave HCMV antiviral -16.
O=C(O)CSc1nc2ccccc2nc1N1CCCCC1 was read as HCMV antiviral -11.
COc1ccc(C(=O)COc2nc(C)cc(C)c2C#N)cc1 was read as Shiga toxin inh -3, Pf growth 48h inconclusive, Cycloheximide cs -4, Pf growth 96h inconclusive and HCMV antiviral -64*.
Screening Cc1ccc(C(=O)NNC(=S)NC(=O)c2ccco2)cc1 returned Shiga toxin inh 18, Pf growth 48h inconclusive, Cycloheximide cs -4, Pf growth 96h inconclusive and HCMV antiviral 4.
Cc1ccc2[nH]c3c(c2c1)CCN1C(=O)OC(C)(C)C31C (configuration not stated) was read as Shiga toxin inh -21, Pf growth 48h -17%, Cycloheximide cs -8, Pf growth 96h inconclusive and HCMV antiviral 36.
CCCc1cc(C(=O)NCCc2ccccc2)no1 was read as Shiga toxin inh 87*, Pf growth 48h 186%, Cycloheximide cs 53*, Pf growth 96h -17% and HCMV antiviral 54.
CC(Oc1ccccc1F)C(=O)NNC(=O)c1cccc(S(=O)(=O)N2CCN(C)CC2)c1 (configuration not stated) was read as Pf growth 48h -17%, Pf growth 96h inconclusive and HCMV antiviral -11.
For N#C/C(=N\Nc1ccc(Cl)cc1)C(=N)N1CCCCCC1 the results were Shiga toxin inh 145*, Pf growth 48h 351%, Cycloheximide cs 43*, Pf growth 96h 0% and HCMV antiviral 77.
